Test results published in PubChem BioAssay AID1035475 (Broad Institute, 2014).
Potency and affinity values are given separately. Inconclusive results are not listed. Where a call stands in place of a potency, no number is given. The source made the active and inactive calls.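 Rule for the calls: active = fluorescent signal drops by 40% or more, counted as a hit; inconclusive = no clear call, values can overlap the other calls; inactive = the rest, including any activity in the opposite direction.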

Test: blockers of FN fibrillogenesis by fibroblasts – AH1F cells, Alexa488-FN fluorescence, cherry-picks, dose response (AID 1035475);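 note: AH1F fibroblasts incorporating labeled fibronectin into their extracellular matrix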
Settings: Alexa488-fibronectin deposition fluorescence, overnight; series mostly up to 35 µM

| SMILES | outcome |
| --- | --- |
| C[C@@H]1CN([C@@H](C)CO)C(=O)c2cc(NC(=O)CCCN(C)C)ccc2O[C@H]1CN(C)Cc1ccc(-c2ccccc2)cc1 | inactive |
| NC(=O)C1=C[C@H](c2coc3ccccc3c2=O)C[C@H](OCCCCO)O1 | inactive |
| CO[C@@H]1CN(C)C(=O)c2ccc(NC(=O)c3ccc(-c4ccccc4)cc3)cc2OC[C@H](C)NC[C@H]1C | inactive |
| C[C@H]1CN([C@@H](C)CO)C(=O)c2cc(-c3ccccc3)cnc2O[C@H]1CN(C)Cc1ccccc1 | inactive |
| O=C(Nc1ccccc1F)N1C[C@@H]2[C@H](c3ccccc31)[C@H](CO)N2C(=O)C1CCOCC1 | inactive |
| CO[C@H]1CN(C)C(=O)c2ccc(NC(=O)Nc3cc(Cl)cc(Cl)c3)cc2OC[C@H](C)NC[C@@H]1C | inactive |
| CN(C)C(=O)c1ccc(-c2ccc3c(c2)[C@@H]2[C@@H](CCN2C(=O)c2ccc(F)cc2)[C@@H](CO)N3C)cc1 | inactive |
| C[C@@H]1CN([C@H](C)CO)C(=O)c2cc(-c3ccccc3)cnc2O[C@@H]1CN(C)Cc1ccccc1 | inactive |
| C[C@@H]1CN([C@H](C)CO)C(=O)c2cc(NC(=O)C3CCCCC3)ccc2O[C@H]1CN(C)Cc1ccc(-c2ccccc2)cc1 | inactive |
| CN1c2ccc(-c3ccccc3)cc2[C@@H]2[C@@H](CCN2C(=O)CN2CCOCC2)[C@@H]1CO | inactive |
| CCN(Cc1ccncc1)C(=O)c1ccc2c(c1)S(=O)(=O)c1ccccc1C2=O | inactive |
| Cc1ccc(S(=O)(=O)N2CC[C@@H]3[C@@H](CO)Nc4ccc(-c5cccc(C(=O)N(C)C)c5)cc4[C@@H]32)cc1 | inactive |
| Cc1ccc(S(=O)(=O)N2CC3(C)CN(S(=O)(=O)c4ccc(C)cc4)CC(C)(C2)C3=O)cc1 | inactive |
| C[C@@H]1CN([C@@H](C)CO)C(=O)c2cccc(NC(=O)Nc3ccc(C(F)(F)F)cc3)c2O[C@H]1CN(C)C(=O)Nc1cccc2ccccc12 | inactive |
| C[C@H](O)C#Cc1ccc2c(c1)O[C@@H](CN(C)C)[C@H](C)CN([C@@H](C)CO)S2(=O)=O | inactive |
| COc1ccc([N+](=O)[O-])cc1NS(=O)(=O)c1ccc(C(=O)N2CCCC2)cc1 | inactive |
| C[C@@H]1CN([C@H](C)CO)C(=O)c2cc(-c3ccccc3)cnc2O[C@H]1CN(C)Cc1ccccc1 | inactive |
| Cc1cc(C)c(S(=O)(=O)Nn2cnnc2)c(C)c1 | inactive |

| SMILES | outcome |
| --- | --- |
| CO[C@H]1CN(C)C(=O)c2ccc(NC(=O)c3ccc(-c4ccccc4)cc3)cc2OC[C@H](C)NC[C@@H]1C | inactive |
| CO[C@H]1CN(C)C(=O)c2cc(NC(=O)Nc3ccc(Cl)c(Cl)c3)ccc2OC[C@@H](C)NC[C@@H]1C | inactive |
| COCC(=O)Nc1ccc2c(c1)C(=O)N(C)[C@@H]1CC[C@@H](CC(=O)NCc3ccccc3Cl)O[C@@H]1CO2 | inactive |
| COc1ncccc1C(=O)NC1CCCc2c1cnn2-c1ccc(C)c(C)c1 (stereo not given) | inactive |
| CN(C)C(=O)c1ccc(-c2ccc3c(c2)[C@H]2[C@H](CCN2C(=O)c2ccc(F)cc2)[C@@H](CO)N3C)cc1 | inactive |
| CCc1ccc(NC(=O)CSc2nnc(-c3ccco3)o2)cc1 | inactive |
| Fc1cnc(N2CCN(c3ccccc3)CC2)nc1N1CCN(c2ccccc2)CC1 | inactive |
| C[C@H]1CN([C@@H](C)CO)C(=O)c2cc(-c3ccccc3)cnc2O[C@@H]1CN(C)C(=O)c1cccc(F)c1 | inactive |
| CO[C@H]1CN(C)C(=O)c2ccc(NC(=O)c3ccc(-c4ccccc4)cc3)cc2OC[C@@H](C)NC[C@H]1C | inactive |
| C[C@H](O)C#Cc1ccc2c(c1)O[C@H](CN(C)C)[C@@H](C)CN([C@@H](C)CO)S2(=O)=O | inactive |
| C[C@H](O)C#Cc1ccc2c(c1)O[C@H](CN(C)C)[C@@H](C)CN([C@H](C)CO)S2(=O)=O | inactive |
| CO[C@@H]1CN(C)C(=O)c2cc(NC(=O)Nc3ccc(Cl)c(Cl)c3)ccc2OC[C@H](C)NC[C@@H]1C | inactive |
| N#C[C@H]1[C@H](c2ccccc2C2=CCCCC2)[C@H](CO)N1S(=O)(=O)c1ccccc1 | inactive |
| C[C@H](O)C#Cc1ccc2c(c1)O[C@H](CN(C)C)[C@H](C)CN([C@@H](C)CO)S2(=O)=O | inactive |
| COc1ccc(C)cc1N(CC(=O)Nc1cccc(N(C)S(C)(=O)=O)c1)S(C)(=O)=O | inactive |
| O=C(C[C@@H]1C[C@@H]2c3cc(NC(=O)c4ccc5c(c4)OCO5)ccc3O[C@@H]2[C@@H](CO)O1)NCc1ccc(Oc2ccccc2)cc1 | inactive |
| Nc1nc(-c2cc3c(cc2Cl)OCCO3)cs1 | inactive |
